# Laboratory results as given in the antibiotic and cytotoxicity screens of Wong et al. (2023).
# About 1,500 (3.8%) of roughly 39,000 compounds were called active. The sample as a whole holds a higher share of actives than the screen did.
# Tested on: HSkMC (human skeletal muscle cells)
# Assay: cytotoxicity call (relative viability < 0.9)
# Conditions: 10 µM
row,SMILES,cytotoxicity call
1,C[C@@H]1CN([C@H](C)CO)C(=O)c2cc(C#CCN(C)C)cnc2O[C@@H]1CN(C)Cc1ccc2c(c1)OCO2,inactive
2,CC(C)C[C@H](NP(=O)(O)O[C@H]1O[C@@H](C)[C@@H](O)[C@@H](O)[C@@H]1O)C(=O)N[C@H](Cc1c[nH]c2ccccc12)C(=O)O,inactive
3,OCc1ccccc1-n1cncn1,inactive
4,COC(=O)c1ccc(C(=O)OC)nc1,active
5,C[C@H]1CN([C@@H](C)CO)C(=O)c2cccc(NC(=O)C3CCOCC3)c2O[C@@H]1CN(C)C(=O)NC1CCCCC1,inactive
6,C[C@@H]1CN([C@@H](C)CO)C(=O)c2cc(NC(=O)CCCN(C)C)ccc2O[C@@H](C)CCCCO[C@@H]1CN(C)CC1CCCCC1,inactive
7,C[C@H](CO)N1C[C@H](C)[C@H](CN(C)S(=O)(=O)c2ccc(F)cc2)Oc2c(NC(=O)Nc3cccc4ccccc34)cccc2C1=O,active
8,C[C@H](CO)N1C[C@H](C)[C@@H](CN(C)CC2CC2)OCCCC[C@H](C)Oc2ccc(NC(=O)Nc3cccc4ccccc34)cc2C1=O,inactive
9,COc1ccc(NC(=O)N(C)C[C@@H]2Oc3ccc(NC(=O)Cn4cnnn4)cc3CC(=O)N([C@H](C)CO)C[C@H]2C)cc1,inactive
10,C[C@@H]1CNC[C@H](C)N1,inactive
11,COc1cccc(S(=O)(=O)Nc2ccc3c(c2)[C@H]2C[C@H](CC(=O)NCCc4ccccc4)O[C@@H](CO)[C@H]2O3)c1,inactive
12,CNC[C@@H]1Oc2ccc(NS(=O)(=O)c3cn(C)cn3)cc2C(=O)N([C@H](C)CO)C[C@H]1C,inactive
13,C[C@H](O)C(=O)Nc1c(I)c(C(=O)NC(CO)CO)c(I)c(C(=O)NC(CO)CO)c1I,inactive
14,C[C@@H]1CCCCO[C@@H](CN(C)Cc2ccc(C(F)(F)F)cc2)[C@H](C)CN([C@@H](C)CO)C(=O)c2cc(NC(=O)NC3CCCCC3)ccc2O1,inactive
15,[N-]=[N+]=NCCOCCNC(=O)CCCOc1ccc(CS(=O)c2nnc(-c3ccc(F)cc3)o2)nc1 (stereo unspecified),active
16,COc1ccc(S(=O)(=O)N(C)C[C@H]2Oc3ccc(NC(=O)CCN4CCOCC4)cc3C(=O)N([C@H](C)CO)C[C@H]2C)cc1,inactive
17,CC1(C)OC2CC3C4CCC5=CC(=O)C=CC5(C)C4C(O)CC3(C)C2(C(=O)CO)O1 (stereo unspecified),inactive
18,C[C@H](CO)N1C[C@H](C)[C@H](CN(C)C(=O)c2ccc3c(c2)OCO3)Oc2ncc(C#CCN(C)C)cc2C1=O,inactive
19,FC(F)(F)c1ccccc1/N=C1\CCCc2ccccc21,inactive
20,C[C@H]1CCCCO[C@@H](CN(C)C(=O)Nc2ccc3c(c2)OCO3)[C@@H](C)CN([C@@H](C)CO)C(=O)c2cc(NC(=O)Cc3ccccc3)ccc2O1,inactive
21,C[C@@H]1CN([C@H](C)CO)C(=O)Cc2cc(NC(=O)Nc3cccc4ccccc34)ccc2O[C@@H]1CN(C)S(=O)(=O)c1cccs1,inactive
22,C[C@@H]1CN([C@H](C)CO)C(=O)c2cc(NC(=O)Nc3cccc4ccccc34)ccc2O[C@@H](C)CCCCO[C@@H]1CN(C)S(=O)(=O)c1ccc(F)cc1,inactive

row,SMILES,cytotoxicity call
1,O=C(c1cn(Cc2cncn2Cc2ccc(Br)cc2)cc1-c1cccc2ccccc12)N1CCOCC1,active
2,C[C@@H]1CN([C@@H](C)CO)C(=O)Cc2cc(NC(=O)Cc3cn(C)c4ccccc34)ccc2O[C@H]1CN(C)Cc1ccc(Cl)c(Cl)c1,inactive
3,C[C@H](CO)N1C[C@H](C)[C@H](CN(C)Cc2ccncc2)Oc2ccc(NC(=O)Nc3cccc4ccccc34)cc2CC1=O,active
4,CN1C2=CC(=O)/C(=N\NC(N)=O)C=C2C[C@H]1S(=O)(=O)O,inactive
5,C[C@@H]1CCCCO[C@@H](CN(C)S(=O)(=O)c2ccc(Cl)cc2)[C@@H](C)CN([C@H](C)CO)C(=O)c2cc(NC(=O)Nc3cccc4ccccc34)ccc2O1,inactive
6,C[C@@H]1CCCCO[C@H](CN(C)Cc2ccc(C(F)(F)F)cc2)[C@@H](C)CN([C@H](C)CO)C(=O)c2cc(NS(=O)(=O)c3ccc(Cl)cc3)ccc2O1,inactive
7,Cc1ccc(S(=O)(=O)N(C)C[C@H]2Oc3ccc(NS(=O)(=O)c4cccs4)cc3CC(=O)N([C@@H](C)CO)C[C@@H]2C)cc1,inactive
8,C[C@H](CO)N1C[C@H](C)[C@H](CN(C)Cc2ccc(Cl)c(Cl)c2)Oc2ccc(NS(=O)(=O)c3ccc(Cl)cc3)cc2C1=O,active
9,C[C@@H]1CN([C@H](C)CO)C(=O)Cc2cc(NC(=O)CCN3CCOCC3)ccc2O[C@@H]1CN(C)C(=O)Nc1ccccc1,inactive
10,COc1ccc(C#Cc2ccc3c(c2)[C@]2(C(=O)N3)[C@H](C(N)=O)[C@H]3C(=O)O[C@H](c4ccccc4)[C@H](c4ccccc4)N3[C@@H]2c2ccccc2OCCO)cc1,active
11,CCOC(=O)c1ccc(N)cc1,inactive
12,COc1cc2nccc(Oc3ccc(NC(=O)C4(C(=O)Nc5ccc(F)cc5)CC4)cc3)c2cc1OC,active
13,COc1ccccc1C#Cc1ccc2c(c1)O[C@@H](CN(C)Cc1ccncc1)[C@@H](C)CN([C@H](C)CO)S2(=O)=O,inactive
14,O=C(C[C@H]1C[C@H]2c3cc(NS(=O)(=O)c4ccc(F)cc4)ccc3O[C@H]2[C@@H](CO)O1)NC1CCCCC1,inactive
15,C[C@@H]1CN([C@H](C)CO)S(=O)(=O)c2ccc(-c3cccnc3)cc2O[C@H]1CN(C)C(=O)c1cccc(F)c1,inactive
16,C[C@@H]1CN([C@@H](C)CO)C(=O)c2cccc(NC(=O)C3CCOCC3)c2O[C@H]1CN(C)Cc1ccncc1,inactive
17,COc1ccc(NC(=O)N(C)C[C@@H]2Oc3ncc(C#C[C@H](C)O)cc3C(=O)N([C@H](C)CO)C[C@@H]2C)cc1,inactive
18,CO[C@@H](CN(C)S(=O)(=O)c1cccc(Cl)c1)[C@@H](C)CN([C@H](C)CO)S(=O)(=O)c1cccc(Cl)c1,inactive
19,COc1ccc(NC(=O)N(C)C[C@@H]2OCCCC[C@H](C)Oc3ccc(NC(=O)Cc4ccccc4)cc3C(=O)N([C@H](C)CO)C[C@@H]2C)cc1,inactive
20,CCCN1C[C@H](C)[C@@H](O)[C@](C)(O)[C@@H](CC)OC(=O)[C@H](C)[C@@H](O[C@H]2C[C@@](C)(OC)[C@@H](O)[C@H](C)O2)[C@H](C)[C@@H](O[C@@H]2O[C@H](C)C[C@H](N(C)C)[C@H]2O)[C@](C)(O)C[C@H]1C,inactive
21,CO[C@@H]1[C@H](O[P@@](=O)(OC[C@H]2O[C@@H](n3cnc4c(N)ncnc43)C[C@@H]2O)SCOC(=O)OC(C)C)[C@@H](CO)O[C@H]1n1ccc(=O)[nH]c1=O,inactive
22,CC[C@@H](C)n1ncn(-c2ccc(N3CCN(c4ccc(OC[C@H]5CO[C@](Cn6cncn6)(c6ccc(Cl)cc6Cl)O5)cc4)CC3)cc2)c1=O,inactive

row,SMILES,cytotoxicity call
1,C[C@H](CO)N1C[C@H](C)[C@H](CN(C)Cc2ccc(Cl)c(Cl)c2)Oc2ccc(NC(=O)Nc3ccc(F)cc3)cc2CC1=O,active
2,COCCOC(=O)N1C(=O)[C@@]2(c3cc(C#Cc4ccc(OC)cc4)ccc31)[C@H](c1ccc(OCCO)cc1)N1[C@H](c3ccccc3)[C@H](c3ccccc3)OC(=O)[C@H]1[C@@H]2C(N)=O,inactive
3,C[C@H](CO)N1C[C@H](C)[C@@H](CN(C)S(=O)(=O)c2ccc(F)cc2)Oc2ccc(NC(=O)C3CC3)cc2CC1=O,inactive
4,C[C@H](CO)N1C[C@H](C)[C@@H](CN(C)Cc2ccc(Oc3ccccc3)cc2)Oc2c(NC(=O)C3CCCCC3)cccc2C1=O,active
5,C[C@H](CO)N1C[C@H](C)[C@H](CN(C)Cc2ccc(C(F)(F)F)cc2)OCCCC[C@H](C)Oc2ccc(NC(=O)NC3CCCCC3)cc2C1=O,inactive
6,C[C@H](CO)N1C[C@H](C)[C@H](CN(C)Cc2ccc(-c3ccccc3)cc2)Oc2ccc(NS(=O)(=O)c3cccs3)cc2C1=O,inactive
7,CC(C)NC(=O)N(C)C[C@@H]1Oc2cc(C#Cc3ccc(F)cc3)ccc2S(=O)(=O)N([C@H](C)CO)C[C@@H]1C,inactive
8,CC(C)(C)OC(=O)N[C@H]1CCCCC/C=C\[C@@H]2C[C@@]2(C(=O)NS(=O)(=O)C2CC2)NC(=O)[C@@H]2C[C@@H](OC(=O)N3Cc4cccc(F)c4C3)CN2C1=O,inactive
9,Cc1noc(C)c1NC(=O)N(C)C[C@@H]1Oc2ccc(NC(=O)C3CC3)cc2CC(=O)N([C@@H](C)CO)C[C@@H]1C,inactive
10,CC[C@@H](C)CCCCC(=O)N[C@@H](CCN)C(=O)N[C@H](C(=O)N[C@@H](CCN)C(=O)N[C@H]1CCNC(=O)[C@H]([C@@H](C)O)NC(=O)[C@H](CCN)NC(=O)[C@H](CCN)NC(=O)[C@H](CC(C)C)NC(=O)[C@@H](Cc2ccccc2)NC(=O)[C@@H](CCN)NC1=O)[C@@H](C)O,inactive
11,C[C@@H]1CN([C@H](C)CO)C(=O)c2cc(NS(=O)(=O)c3ccc(F)cc3)ccc2O[C@@H]1CN(C)S(=O)(=O)c1cn(C)cn1,inactive
12,CC(C)C(=O)Nc1ccc([N+](=O)[O-])c(C(F)(F)F)c1,inactive
13,COc1ccc(S(=O)(=O)N(C)C[C@@H]2Oc3c(NS(=O)(=O)c4cn(C)cn4)cccc3C(=O)N([C@@H](C)CO)C[C@@H]2C)cc1,inactive
14,O=C(C[C@H]1CC[C@@H]2[C@H](COC[C@@H](O)CN2S(=O)(=O)c2cccc(Cl)c2)O1)N1CCOCC1,inactive
15,Nc1cnc2ncc(N)cc2c1,inactive
16,C[C@H]1CN([C@@H](C)CO)C(=O)Cc2cc(NC(=O)Nc3ccc(C(F)(F)F)cc3)ccc2O[C@@H]1CN(C)Cc1ccccc1,inactive
17,C[C@H]1CCCCO[C@H](CN(C)Cc2ccc(C(F)(F)F)cc2)[C@@H](C)CN([C@@H](C)CO)C(=O)c2cc(NC(=O)Nc3ccccc3)ccc2O1,active
18,C[C@@H]1CN([C@@H](C)CO)C(=O)Cc2cc(NC(=O)Nc3ccc(F)cc3)ccc2O[C@H]1CN(C)Cc1ccc(Cl)c(Cl)c1,active
19,CO[C@@H]1CN(C)C(=O)c2cc(NS(=O)(=O)c3cn(C)cn3)ccc2OC[C@@H](C)N(CCC(F)(F)F)C[C@H]1C,inactive
20,C[C@@H]1CN([C@@H](C)CO)C(=O)c2cc(NC(=O)Nc3cccc4ccccc34)ccc2O[C@@H](C)CCCCO[C@H]1CN(C)C(=O)Nc1ccc2c(c1)OCO2,inactive
21,CO[C@@H]1[C@@H](O[C@@H]2O[C@H](C)[C@@H](O[C@H]3C[C@@](C)(O)[C@@H](OC(=O)CC(C)C)[C@H](C)O3)[C@H](N(C)C)[C@H]2O)[C@@H](CC=O)C[C@@H](C)[C@@H](O)/C=C/C=C/CC(C)OC(=O)C[C@H]1OC(C)=O (stereo partly specified),active
22,C[C@H](CO)N1C[C@H](C)[C@H](CN(C)Cc2ccc(C(=O)O)cc2)Oc2ccc(NC(=O)c3ccncc3)cc2CC1=O,inactive
